Source: PubChem BioAssay (EPA / NIEHS)
Inconclusive results are not listed. Active and inactive are the calls of the source. Rule for the calls: active = hit-call score of the fitted dose curve at least 0.9, where 1 is the maximum; inconclusive = response in the unintended direction; inactive = score below 0.9.

Biological target: human Vitamin D Receptor (VDR), VDR (gene 7421) (UniProt P11473)
Assay: ATG_VDR_TRANS: Attagene TRANS-FACTORIAL HepG2 Assay for human Vitamin D Receptor (VDR) (AID 2283022)
Procedure: ATG_TRANS is a cell-based, multiplexed-readout assay that uses HepG2, a human liver cell line, with measurements taken at 24 hours after chemical dosing in a 24-well plate.ATG_VDR_TRANS is one of 30 assay component(s) measured or calculated from the ATG_TRANS assay. It is designed to make measurements of mRNA induction, a form of inducible reporter, as detected with fluorescence intensity signals by Reverse transcription polymerase chain reaction (RT-PCR) and Capillary electrophoresis technology.Data from the assay component ATG_VDR_TRANS was analyzed into 1 assay endpoint. This assay endpoint, ATG_VDR_TRANS, was analyzed in the positive analysis fitting direction relative to DMSO as the negative control and baseline of activity. Using a type of inducible reporter, measures of mRNA for gain-of-signal activity can be used to understand the reporter gene at the transcription factor-level as they relate to the gene VDR. Furthermore, this assay endpoint can be referred to as a primary readout, because this assay has produced multiple assay endpoints where this one serves a reporter gene function. To generalize the intended target to other relatable targets, this assay endpoint is annotated to the nuclear receptor intended target family, where the subfamily is non-steroidal.
Human liver HepG2 cells are transiently transfected with multiple reporter transcription units (MRTUs) in 6-well plates using FuGene 6 reagent (Roche; 3 ml FuGene/1 mg DNA). The MRTU constructs are regulated by a cis-regulating element (promoter). […] A major difference between the CIS and TRANS system is that in CIS activities of endogenous TFs are measured, whereas the TRANS assay evaluates changes in activities of exogenous, chimeric NR-Gal4 proteins. […] At the end of 24 hour incubation, total RNA was isolated using TriZol reagent (Invitrogen). The isolated RNA is then reverse-transcribed using oligo(dT) primer and Mo-MLV reverse transcriptase (Invitrogen) with DNAse I (Ambion) treatment for 30 min. The one-tenth of the produced cDNA was amplified by PCR using Taq DNA polymerase (Invitrogen) and two reporter sequence-specific primers. The PCR products were fluorescently labeled by primer extension with 6-arboxyfluorescein (6-FAM) 5'-labeled reporter sequence-specific primer (2 min at 95 C, 20 s at 68 C and 10 min at 72 C) and these products were digested with 5U of HpaI (New England Biolabs) for 2h at 37 C. The fragments were purified using Qiaquick PCR columns (Qiagen), analyzed on an ABI 3130xL genetic analyzer (Applied Biosystems) with peak positions identified by using a set of X-rhodamine (ROX)-labeled MapMarker1000 molecular weight standards (BioVentures). The raw capillary electrophoresis data was processed using Attagraph software (Attagene).

Sequence of human Vitamin D Receptor (VDR), VDR (gene 7421) (P11473 whole entry, looked up): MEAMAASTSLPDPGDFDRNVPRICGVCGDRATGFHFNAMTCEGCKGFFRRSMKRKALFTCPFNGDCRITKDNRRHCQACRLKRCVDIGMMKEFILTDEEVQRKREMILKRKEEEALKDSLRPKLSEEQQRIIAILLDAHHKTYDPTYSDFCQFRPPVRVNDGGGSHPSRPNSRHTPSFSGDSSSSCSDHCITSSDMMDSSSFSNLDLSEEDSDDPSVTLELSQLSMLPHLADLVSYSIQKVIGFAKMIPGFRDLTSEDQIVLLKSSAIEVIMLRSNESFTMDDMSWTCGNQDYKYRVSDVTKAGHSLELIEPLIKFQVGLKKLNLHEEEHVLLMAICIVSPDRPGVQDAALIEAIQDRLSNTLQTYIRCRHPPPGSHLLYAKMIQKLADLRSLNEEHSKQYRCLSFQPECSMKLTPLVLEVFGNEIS

| SMILES | outcome |
| --- | --- |
| O=S(=O)(OCCOC(F)(F)F)C(F)(F)F | inactive |
| FC(F)(F)C(F)(F)C(F)(F)C(F)(F)CCI | inactive |
| NC(=O)C(F)(F)C(F)(F)C(F)(F)C(F)(F)F | inactive |
| OCC(F)(F)C(F)(F)C(F)(F)C(F)(F)C(F)(F)C(F)F | inactive |
| CC(CCl)OP(=O)(OC(C)CCl)OC(C)CCl (stereo not given) | inactive |
| C=CC(=O)OCC(F)(F)C(F)(F)C(F)(F)C(F)(F)C(F)(F)C(F)(F)C(F)(F)F | inactive |
| FC(F)(F)C(F)(F)C(F)(F)C(F)(F)C(F)(F)C(F)(F)C(F)(F)C(F)(F)F | inactive |
| Nc1cc(Cl)c(N)c(Cl)c1 | inactive |
| c1ccc(B(c2ccccc2)c2ccccc2)cc1 | inactive |
| O=C(O)C(F)(F)C(F)(F)C(F)(F)C(F)(F)C(F)(F)C(F)(F)C(F)(F)C(F)(F)Cl | inactive |
| Nc1ccc(Oc2cccc(Oc3ccc(N)cc3)c2)cc1 | inactive |
| CCCCCC=O | inactive |
| OCC(F)(F)C(F)(F)C(F)(F)C(F)(F)C(F)(F)C(F)(F)F | inactive |
| Oc1ccc(Nc2ccccc2)cc1 | inactive |
| C=C(C)C(=O)OCCC(F)(F)C(F)(F)C(F)(F)C(F)(F)C(F)(C(F)(F)F)C(F)(F)F | inactive |
| OCC(F)(F)C(F)(F)C(F)(F)C(F)F | inactive |
| O=C(O)C(F)(F)C(F)(F)C(F)F | inactive |
| FC(F)(F)C(F)(F)C(F)(F)C(F)(F)C(F)(F)CCI | inactive |
| O=C(Cl)C(F)(F)C(F)(F)C(F)(F)C(F)(F)C(F)(F)C(F)(F)C(F)(F)C(F)(F)F | inactive |
| CCO[Si](CCC(F)(F)C(F)(F)C(F)(F)C(F)(F)C(F)(F)C(F)(F)F)(OCC)OCC | inactive |

| SMILES | outcome |
| --- | --- |
| O=S(=O)(OCC(F)F)C(F)(F)F | inactive |
| CCCCCCCCCCCCCCCC[N+](C)(C)Cc1ccccc1 | inactive |
| CCCCNc1ccccc1 | inactive |
| FC(F)(F)C(F)(F)C(F)(F)N(C(F)(F)C(F)(F)C(F)(F)F)C(F)(F)C(F)(F)C(F)(F)F | inactive |
| O=C(O)C(F)(F)C(F)(F)F | inactive |
| Cc1ccc(S(=O)(=O)OCC(F)(F)C(F)(F)C(F)(F)C(F)(F)C(F)(F)C(F)F)cc1 | inactive |
| O=C(C=Cc1ccccc1)OCC=Cc1ccccc1 | inactive |
| O=C(O)C(F)(OC(F)(F)C(F)(OC(F)(F)C(F)(F)C(F)(F)F)C(F)(F)F)C(F)(F)F (stereo not given) | inactive |
| OCCCC(F)(F)C(F)(F)C(F)(F)F | inactive |
| O=C(CC(=O)C(F)(F)C(F)(F)F)C(F)(F)F | inactive |
| FC(F)(F)C(F)(F)C(F)(F)C(F)(F)C(F)(F)C(F)(F)CCS | inactive |
| O=C(O)C(F)(F)C(F)(F)C(F)(F)C(F)(F)C(F)(F)C(F)(F)C(F)(F)C(F)(F)C(F)(F)C(F)(F)C(F)(F)C(F)(F)F | inactive |
| C=CC(=O)OCC(F)(F)C(F)(F)C(F)(F)C(F)(F)COC(=O)C=C | inactive |
| CNC(=S)NC | inactive |
| CC/C=C\CCOC(C)=O | inactive |
| N=C(N)C(F)(F)C(F)(F)C(F)(F)C(F)(F)C(F)(F)C(F)(F)C(F)(F)F | inactive |
| O=C(O)C=C(C(F)(F)F)C(F)(F)F | inactive |
| FC(F)(F)C(F)(F)CNCC(F)(F)C(F)(F)F | inactive |
| O=C(OCCOCCOCCOC(=O)c1ccccc1)c1ccccc1 | inactive |
| CCCCCCCCC(F)(F)C(F)(F)C(F)(F)C(F)(F)C(F)(F)C(F)(F)F | inactive |
